The results in this text go back to PubChem BioAssay AID1347426 (Functional Genomics Laboratory (NCATS/FGL), 2020).

The campaign covered roughly 31,000 sequences. About 1,400 (4.5%) were called active. The full list was thinned out, with actives kept by preference. A number with no mark means an inactive call.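 Rule for the calls: active = median seed-adjusted z-score above 1 or below -1; inactive = the rest.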

The nature of this assay: Novel Modifiers of Survival Motor Neuron (SMN) Protein: Gene Identification via Genome-wide siRNA Screen.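 Note: luminescence tracks full-length SMN protein made from the SMN2 reporter.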 The note with it: HEK293T SMN2-luciferase reporter, siRNA knockdown, 72 h; actives lie on both sides. The gist of the method:
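HEK293T cells stably expressing an SMN2 splicing/cDNA-luciferase reporter were reverse-transfected with a druggable-genome siRNA library and read by luminescence at 72 hours; hits defined by MAD score above 1.0 or below -1.0.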
On the technique in general: In a reporter assay the amount or activity of a reporter protein is the signal.
As for CCUCAUUGAUCAUCACCGATT against ZNF567, the median seed-adjusted z-score is -0.114.

Regarding CAGUGUUAGUGGAUUCAGATT against TMEM87B, the median seed-adjusted z-score is -0.51.

With GCAUGACCGCUUAUCCCAATT against SLC6A5, the median seed-adjusted z-score is -0.204.

For the sequence GGGUCUCAGAAGACGUGUATT against CRAT, the median seed-adjusted z-score is -1.42 (active).

Take AGAUGUGACUGGCUGGUCATT against LCN12: the median seed-adjusted z-score is 0.124.

As to CAGGUACAGCGCAUCGUUATT against EDC4, the median seed-adjusted z-score was 0.

In the case of GAAAAUUGCUCACUUUGAUTT against DAPK2, the median seed-adjusted z-score was 0.268.

For the sequence GGAUAUUAGUGUCGUGCAATT against ARHGEF7, the median seed-adjusted z-score is 0.185.

As for CAGAGUAUGUAAAUAGACATT against CAPRIN1, the median seed-adjusted z-score was 1.36 (active).

As to GCCUUGCUGUUAAAGGGCATT against PARP2, the median seed-adjusted z-score is -0.366.

For the sequence GCAUCAUCGGUACCCAGUUTT against MPO, the median seed-adjusted z-score is -0.223.

On to CCUUCAUAGUCAACAGCAATT against MGC16703, for which the median seed-adjusted z-score is 0.55.

Regarding GAAUCUAUGAGCUUCGAAATT against PSMB5, the median seed-adjusted z-score is -1.37 (active).

As for GGAUCAUGACCUAUGCUAATT against AKAP3, the median seed-adjusted z-score is 0.0138.

Regarding CAGCGAUUUUAAAUCGUAUTT against HSD17B13, the median seed-adjusted z-score is -0.329.

Regarding AGAAGAUUCUUGUAUUUAUTT against IL24, the median seed-adjusted z-score is -0.125.

For the sequence CAACCAACAUUUACAUAUUTT against OPRK1, the median seed-adjusted z-score was -1.08 (active).

Regarding GCAAGAAGAGAUUAGCAAATT against EIF2C2, the median seed-adjusted z-score is -0.183.

Take GGCUUCUUGUCCAACCCUATT against CILP: the median seed-adjusted z-score is 0.0436.

CUAUACUCUUCGCUCCUAUTT against SIGMAR1: the median seed-adjusted z-score was -1.4 (active).

Take UGGUGACUCUCAUUUCGCATT against BCAP31: the median seed-adjusted z-score is 0.277.

As to GUACGUUGUAUGUUAAACATT against SLC12A2, the median seed-adjusted z-score is -0.4.

In the case of CAUGUUCACUGCUACCGAUTT against LPP, the median seed-adjusted z-score is -0.103.

As for CGACCCAGACAAUAGACUATT against CCNT1, the median seed-adjusted z-score was -0.72.

As to GAUCGUCUGCUGAAUACAATT against NASP, the median seed-adjusted z-score is 0.133.

Consider ACAUCAUGAGGAAUGCUAUTT against UCP3, for which the median seed-adjusted z-score is 1.23 (active).

Regarding GUAACUGCAUUCAACUUGATT against OSMR, the median seed-adjusted z-score was 0.548.

For GCUUAUUUAUGUAUCAAUATT against ADRB1, the median seed-adjusted z-score is 1.06 (active).

GCACAGACCUGGUGUGGAATT against NECAB2: the median seed-adjusted z-score is -0.286.

Take GAGAGAUUGUGAUUGGAGATT against BHMT: the median seed-adjusted z-score was 0.

Consider CCUUCCCUCUACACCAUCATT against COPZ2, for which the median seed-adjusted z-score was -1.23 (active).

On to CGCAUUGCUUACUUACAAATT against PCDHA10, for which the median seed-adjusted z-score was 0.0404.

For CCACUAGUGAAACAACCAATT against PCLO, the median seed-adjusted z-score is -0.734.

For the sequence GGAUCGGGUUUACUCAGAATT against ACTR6, the median seed-adjusted z-score is 0.189.

Consider CUACAAAAGUUUUUCCAGATT against COX7A2L, for which the median seed-adjusted z-score was 0.

With CAGUGUUAGUCAUAUCGUATT against DHX36, the median seed-adjusted z-score was 0.165.

CCUGUAGAUUUGUCAACUATT against RANBP2: the median seed-adjusted z-score was 1.53 (active).

Regarding CACCCUAAUGGAUACAGCUTT against NTSR2, the median seed-adjusted z-score is -0.125.

GCAUGCUCAUGGGUUACAATT against ZNF451: the median seed-adjusted z-score was 0.

Take CAUUCGAUCUAGCAAAUUATT against TUBB1: the median seed-adjusted z-score was -0.289.

With GCUACGAGUUUACUAUCUUTT against TNIK, the median seed-adjusted z-score is 0.154.

On to UCAGUUUGCUGAGAACGAATT against TCEB1, for which the median seed-adjusted z-score is 1.08 (active).

Regarding GCUCUUCUAGACAUCGAUATT against NUBP1, the median seed-adjusted z-score was -0.0975.

Regarding GUCUCAAUCUAAUAAGGAATT against TTLL1, the median seed-adjusted z-score was 0.322.

GGAGCUACUUUGACUCACUTT against KCNK13: the median seed-adjusted z-score was -0.0924.

For the sequence CACCUAUAGUGACGAUAUATT against MEP1B, the median seed-adjusted z-score is 1.46 (active).

GACCCAAAGCGGCAGCAAATT against KLRC2: the median seed-adjusted z-score was -0.472.

For CCACUAGCUGAUUACUAUATT against MED6, the median seed-adjusted z-score is -2.15 (active).

As for CUCUAACUAUGAUCUCGUUTT against CDS1, the median seed-adjusted z-score is 0.0208.

With GGAGUAAACCUCACUGACATT against TMPRSS5, the median seed-adjusted z-score is 1.25 (active).

CAUGAAUCCUUUACAGCAATT against RALB: the median seed-adjusted z-score is -0.534.

For CCAUGACACGGUCCUCCAATT against ICAM2, the median seed-adjusted z-score was 0.269.

Regarding GCAAGACUUUUGGUCGAAATT against ZNF816A, the median seed-adjusted z-score was 0.39.

In the case of CGAUGAACAUGUUAGACAUTT against AZIN1, the median seed-adjusted z-score was -1.14 (active).

Take GCAAAUACGUGUAGACCUATT against EXOSC9: the median seed-adjusted z-score is -0.00796.

Turning to GCAUCGCCCUGAUGAGUAATT against ADCY7, the median seed-adjusted z-score is -0.0202.

For the sequence ACAGCGACCUUGCAAAGAATT against ZNF496, the median seed-adjusted z-score was -0.971.

For UCUUCUAAAUACUUCCUAATT against GJC3, the median seed-adjusted z-score is -0.137.

Consider ACAUGACCAUGGAAGCUGATT against HIPK4, for which the median seed-adjusted z-score was 0.

As to GAAAUUGCCUAUUACUCUUTT against SLC19A2, the median seed-adjusted z-score was -0.679.

In the case of CUACGAUUCUGGUGGAAUATT against TRRAP, the median seed-adjusted z-score was -1.25 (active).

In the case of GACUAUCUUUUUAGGCAAATT against BRIP1, the median seed-adjusted z-score is 0.312.

As to GGUACUUCGUGAUCCGCAUTT against NECAP2, the median seed-adjusted z-score was -0.539.

Turning to CCUUGCAACAUGUUCGUGATT against KRIT1, the median seed-adjusted z-score is -0.447.

In the case of GAAUGAUGUUGACAUGAGUTT against SSR1, the median seed-adjusted z-score is -0.434.

Take CGCAAUAACUGUUUGGUAUTT against EGLN1: the median seed-adjusted z-score was 2.05 (active).

With GGUUGGAACUCGUUCCUCATT against NLGN4X, the median seed-adjusted z-score was -0.1.

As to GCACCGUCAAGGAAGAUAATT against ADAMTSL1, the median seed-adjusted z-score was -0.107.

Take CCUUCAAUCACCGACCUUATT against SYNJ2: the median seed-adjusted z-score was 0.0202.

Regarding GAGCUGCAACUGACAUCUUTT against PLTP, the median seed-adjusted z-score was 1.09 (active).

Turning to GAAUUGCUCCUAAUGUCAATT against MYB, the median seed-adjusted z-score was 0.307.

For the sequence CCACAAGAGUUCGAACUCATT against ZFX, the median seed-adjusted z-score was -0.581.

For CGUGCUUUGAGUACCCGAATT against TAT, the median seed-adjusted z-score is 0.257.

As for GGCAUACAGUUCCGAGAAATT against AGL, the median seed-adjusted z-score is -0.385.

Consider CGACAAGCCCAAUGUUUAUTT against SSU72, for which the median seed-adjusted z-score is -1.64 (active).

As for GGACAAGAAGCAAAUGACATT against OLIG2, the median seed-adjusted z-score was 0.00944.

As to GGACUGAUUGGACUCCCAUTT against TNFRSF11A, the median seed-adjusted z-score is -0.0833.

GCAUGACGACUGAACUGAUTT against MDH1B: the median seed-adjusted z-score was -1.13 (active).

With GGAUGUCCAGAGGCACUAATT against POLA2, the median seed-adjusted z-score was -0.114.

Regarding CCAAGAUUGUCACUCUGGATT against E2F7, the median seed-adjusted z-score is -0.0972.

AGCUCAAGAAGUACACCAATT against CHST12: the median seed-adjusted z-score is 0.

In the case of CCAUUGAAGAGGCUAUGAATT against SPAG7, the median seed-adjusted z-score is 0.263.

With AGAUUAAGGAUAUGGAUGATT against CHRNA9, the median seed-adjusted z-score was -0.454.

In the case of GCCUCAGUUUGAAAUUGUUTT against TBRG1, the median seed-adjusted z-score is -1.47 (active).

Consider CAAGGGUUUUCUUACAAUATT against GNA13, for which the median seed-adjusted z-score is 0.

For ACUUCUACACGUUUCCAAATT against THAP11, the median seed-adjusted z-score is -1.36 (active).

Consider GACCGGCCGUUCAGAAUGATT against RPUSD1, for which the median seed-adjusted z-score is 0.327.

GAAGAGAUAUUUACACCUUTT against CD47: the median seed-adjusted z-score was 0.0241.

For GGACAACCAUCUUCAAAGATT against ZKSCAN5, the median seed-adjusted z-score is -0.229.

As to GACCCAUUGCUGUCCAACATT against EMID1, the median seed-adjusted z-score was 0.979.

Consider GAUCUCAAAUCAGAGUUAATT against ANXA7, for which the median seed-adjusted z-score is 0.671.

On to GAAACCAUCCAAUCCAAGATT against TXNDC2, for which the median seed-adjusted z-score is -1.29 (active).

As to GAGCUUAGUGAUAAUAUAATT against ANP32E, the median seed-adjusted z-score is -0.0648.

CAUCCUCAUUUGAAACCGUTT against CREBL1: the median seed-adjusted z-score is -0.348.

Take AGAGCAUUCACAAACUGAATT against RBM8A: the median seed-adjusted z-score was 0.

As for GAGGUAAUCUGGGUGCACATT against PARK7, the median seed-adjusted z-score was -0.357.

In the case of CGGAGACCGUACGAAAGUATT against A2M, the median seed-adjusted z-score was -1.96 (active).

Consider CCUUCUGAAAGAACGCAAATT against ABCA8, for which the median seed-adjusted z-score is -0.666.

As for UGUUCAGUCUGGAAUUUCATT against MAP2K1, the median seed-adjusted z-score was 0.942.

Regarding GCAAUUUCUUGUUUCGUUATT against SLC9A6, the median seed-adjusted z-score was -0.0831.

For GAACACUCUAUGUCUAAUATT against MYNN, the median seed-adjusted z-score was 0.0702.

As for CUAUGAGGAAUGUCGCAGATT against XPO1, the median seed-adjusted z-score was 1.12 (active).

On to CACCAACUAAUGUUACAAUTT against IFNGR1, for which the median seed-adjusted z-score was -0.279.

As for GGGUGGAGGUGUACUAUGATT against LOXL2, the median seed-adjusted z-score is 0.177.

In the case of GUCACGCUAUGAGACCUCATT against E2F1, the median seed-adjusted z-score was -0.211.

GCAUGAAUGCAACCUGAUUTT against DDX55: the median seed-adjusted z-score was 0.507.

As to GCAGGGAUCUUACAUCUAUTT against CENTD2, the median seed-adjusted z-score is -0.305.

On to CGUCAUCCCUCAACAAGAATT against ATP2B2, for which the median seed-adjusted z-score was 1.37 (active).

With GACCAGCAAUGCCUACGUATT against FLRT1, the median seed-adjusted z-score was -0.00451.
